The source made the active and inactive calls. Unless noted, no rule for the calls is given here.
Assays:
[1] = compounds binding Alexa647 anti-His antibody – biochemical, small-molecule microarray, 635 nm fluorescence, artefact control for SMM control protein annotation, primary screen (AID 1128); details: higher = more signal;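 also: score merges feature fluorescence with signal-to-noise for each printed compound spot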
[2] = system: Human papillomavirus type 1a E7 protein (residues 1-88); test: HPV1a E7 small-molecule binders, primary screen, biochemical, small-molecule microarray, residues 1-88, 635 nm (AID 1129); details: small-molecule microarray binding, fluorescence 635 nm; higher = more signal
[3] = biological target: Focal adhesion kinase 1 (Homo sapiens) (UniProt Q05397); test: PTK2 protein binding on printed compound slides – biochemical, small-molecule microarray, 635/667 nm fluorescence, BSA, DTT, primary screen (AID 1130); details: 635 nm fluorescence, higher = more signal;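 also: composite of spot emission at 667 nm and signal to noise over triplicate slides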
Chain of Focal adhesion kinase 1 (Homo sapiens) (Q05397 whole entry, looked up): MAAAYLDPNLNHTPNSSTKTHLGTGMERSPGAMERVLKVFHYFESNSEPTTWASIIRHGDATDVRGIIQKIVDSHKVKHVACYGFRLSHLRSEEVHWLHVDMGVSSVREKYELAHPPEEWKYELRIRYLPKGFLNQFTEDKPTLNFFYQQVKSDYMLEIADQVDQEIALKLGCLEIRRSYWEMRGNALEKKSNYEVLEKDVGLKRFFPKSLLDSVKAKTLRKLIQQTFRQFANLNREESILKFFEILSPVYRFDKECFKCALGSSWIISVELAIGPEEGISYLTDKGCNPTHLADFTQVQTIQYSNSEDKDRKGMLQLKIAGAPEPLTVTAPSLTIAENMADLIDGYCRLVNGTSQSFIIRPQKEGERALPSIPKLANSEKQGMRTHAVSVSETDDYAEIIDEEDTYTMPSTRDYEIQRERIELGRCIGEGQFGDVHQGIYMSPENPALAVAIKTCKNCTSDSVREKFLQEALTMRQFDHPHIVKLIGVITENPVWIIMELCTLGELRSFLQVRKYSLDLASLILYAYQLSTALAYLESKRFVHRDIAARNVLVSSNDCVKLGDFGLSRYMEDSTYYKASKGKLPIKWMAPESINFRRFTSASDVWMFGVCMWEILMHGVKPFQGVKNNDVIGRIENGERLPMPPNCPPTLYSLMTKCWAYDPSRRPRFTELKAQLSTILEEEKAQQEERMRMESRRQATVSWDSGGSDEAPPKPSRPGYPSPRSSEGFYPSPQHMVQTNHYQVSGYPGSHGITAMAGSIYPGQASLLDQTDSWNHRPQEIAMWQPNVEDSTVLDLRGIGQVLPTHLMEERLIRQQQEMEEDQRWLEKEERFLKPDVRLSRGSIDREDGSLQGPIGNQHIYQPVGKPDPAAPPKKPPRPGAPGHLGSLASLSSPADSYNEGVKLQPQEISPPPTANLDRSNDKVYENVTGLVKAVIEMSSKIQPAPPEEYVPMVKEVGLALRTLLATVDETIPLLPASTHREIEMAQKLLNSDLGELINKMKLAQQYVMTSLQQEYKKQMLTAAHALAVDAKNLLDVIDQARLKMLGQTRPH

[4] = system: Fibrinogen (Alexa647-labelled); test: Alexa647-fibrinogen binding to printed small molecules – biochemical, small-molecule microarray, 635/667 nm fluorescence, artefact control for SMM control-protein annotation, profiling panel (AID 1131); details: fibrinogen-A647 binding fluorescence, higher = more signal;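 also: z-score merges 667 nm fluorescence with per-spot signal-to-noise over triplicate slides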
[5] = biological target: Follistatin (Homo sapiens) (UniProt P19883); test: FST protein binding to printed compounds – biochemical, small-molecule microarray, 635/667 nm fluorescence, primary screen (AID 1132); details: 635 nm fluorescence, higher = more signal
Chain of Follistatin (Homo sapiens) (P19883 whole entry, looked up): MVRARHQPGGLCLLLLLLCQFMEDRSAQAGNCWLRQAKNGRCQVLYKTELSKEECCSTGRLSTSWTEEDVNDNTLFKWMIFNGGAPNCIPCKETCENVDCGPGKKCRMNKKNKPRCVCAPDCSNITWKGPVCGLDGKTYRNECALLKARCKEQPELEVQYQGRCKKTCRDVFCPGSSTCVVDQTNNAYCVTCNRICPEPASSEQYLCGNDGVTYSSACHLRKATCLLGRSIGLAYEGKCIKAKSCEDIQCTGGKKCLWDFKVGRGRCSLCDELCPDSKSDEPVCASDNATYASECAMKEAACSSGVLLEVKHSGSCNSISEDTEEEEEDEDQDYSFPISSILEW

[6] = biological target: Fibroblast growth factor 2 (Homo sapiens) (UniProt P09038); test: basic fibroblast growth factor binding to printed compounds – biochemical, small-molecule microarray, 635/667 nm fluorescence, primary screen (AID 1133); details: FGF2, fluorescence 635/667, higher = more signal
Chain of Fibroblast growth factor 2 (Homo sapiens) (P09038 whole entry, looked up): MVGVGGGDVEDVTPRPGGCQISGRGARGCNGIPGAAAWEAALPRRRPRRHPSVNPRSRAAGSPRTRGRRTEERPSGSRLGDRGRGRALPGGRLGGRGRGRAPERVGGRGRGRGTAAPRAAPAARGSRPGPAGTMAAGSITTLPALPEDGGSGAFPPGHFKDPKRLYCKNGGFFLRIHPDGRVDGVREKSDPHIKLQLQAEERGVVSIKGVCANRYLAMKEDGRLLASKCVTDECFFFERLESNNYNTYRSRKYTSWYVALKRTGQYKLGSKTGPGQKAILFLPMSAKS

[7] = JC-1 mitochondrial potential readout, lung cancer cells – cell-based, A549, JC-1 fluorescence, basal, 24 h, 100 nL, profiling panel (AID 1138); details: higher = more signal;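 also: A549 lung adenocarcinoma cells under basal conditions with no added stimulus; test concentration not given here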
[8] = system: Lefty1; test: Lefty1 protein binding to printed compounds – biochemical, small-molecule microarray, 635/667 nm fluorescence, primary screen (AID 1139); details: fluorescence 635/667, higher = more signal
[9] = system: wheat germ agglutinin (Triticum aestivum), Alexa647-labelled; test: Alexa647-WGA lectin binding to printed small molecules – biochemical, small-molecule microarray, 635/667 nm fluorescence, artefact control for SMM control-protein annotation, profiling panel (AID 1140); details: WGA-A647 binding, 635 nm fluorescence, higher = more signal;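 also: score merges 667 nm feature emission with signal to noise over triplicate slides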
[10] = biological target: Luciferin 4-monooxygenase (Photinus pyralis) (UniProt P08659); test: inhibition of purified Photinus pyralis luciferase – biochemical, luminescence, purified enzyme, 2006 set, primary screen (AID 1141); details: purified firefly luciferase, SteadyGlo luminescence, 30 min; higher = more signal, called active from +8 up or from −8 down;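 also: cell-free assay with purified firefly luciferase at 100 ng per well in PBS; test concentration not given here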
Chain of Luciferin 4-monooxygenase (Photinus pyralis) (P08659 whole entry, looked up): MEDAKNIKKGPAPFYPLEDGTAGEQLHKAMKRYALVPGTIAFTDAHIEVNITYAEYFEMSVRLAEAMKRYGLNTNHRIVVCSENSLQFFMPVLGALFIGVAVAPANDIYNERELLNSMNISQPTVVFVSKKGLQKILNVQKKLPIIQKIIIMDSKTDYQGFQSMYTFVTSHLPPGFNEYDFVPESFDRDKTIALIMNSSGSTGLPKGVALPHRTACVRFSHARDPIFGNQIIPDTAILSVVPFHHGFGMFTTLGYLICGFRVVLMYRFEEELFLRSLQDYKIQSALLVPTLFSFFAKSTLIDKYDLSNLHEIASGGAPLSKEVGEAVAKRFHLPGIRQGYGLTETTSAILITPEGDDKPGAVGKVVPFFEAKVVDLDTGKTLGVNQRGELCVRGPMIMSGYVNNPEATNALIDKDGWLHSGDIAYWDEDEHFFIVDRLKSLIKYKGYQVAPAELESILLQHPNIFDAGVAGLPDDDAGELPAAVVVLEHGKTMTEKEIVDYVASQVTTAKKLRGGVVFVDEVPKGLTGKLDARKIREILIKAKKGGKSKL

[11] = system: Wnt5a (protein binding on small-molecule microarray); test: small molecules binding Wnt5a protein – biophysical, small-molecule microarray, 635/667 nm fluorescence, primary screen (AID 1142); details: 635 nm fluorescence, higher = more signal;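 also: fluorescence read at 667 nm with signal to noise per printed feature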
[12] = ATP-based viability of Huh7 replicon cells – cell-based, CellTiter-Glo luminescence, basal, 48 h, cytotoxicity control for HCV replication inhibitor project, primary screen (AID 1143); details: higher = more signal, called active from +8 up or from −8 down;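 also: Huh7 hepatoma cells carrying a hepatitis C replication reporter with no stimulus; test concentration not given here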
[13] = Pseudomonas biofilm growth suppression – PAO1 strain, BacTiter-Glo luminescence, LB-PBS, primary screen (AID 1144); details: P. aeruginosa PAO1 biofilm, 12 h, higher = more signal
[14] = basal CRE-LacZ reporter activity in PC12 – cell-based, unstimulated, primary screen (AID 1145); details: no forskolin, luminescence, 4.5 h, higher = more signal, called active from +8 up or from −8 down
[15] = forskolin-driven CRE-LacZ activity in PC12 – cell-based, CRE-LacZ reporter, forskolin-stimulated, primary screen (AID 1146); details: luminescence, 4.5 h, higher = more signal, called active from +8 up or from −8 down;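 also: PC12 cells with 6xCRE LacZ reporter stimulated by forskolin 10 µM; beta-galactosidase reporter signal reflecting CREB driven transcription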
[16] = biological target: Streptavidin (Streptomyces avidinii) (UniProt P22629); test: compounds binding control protein streptavidin – biophysical, small-molecule microarray, 635/667 nm fluorescence, artefact control for SMM compound annotation, primary screen (AID 1147); details: higher = more signal;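 also: signal reflects streptavidin binding to arrayed compounds as a control protein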
Chain of Streptavidin (Streptomyces avidinii) (P22629 whole entry, looked up): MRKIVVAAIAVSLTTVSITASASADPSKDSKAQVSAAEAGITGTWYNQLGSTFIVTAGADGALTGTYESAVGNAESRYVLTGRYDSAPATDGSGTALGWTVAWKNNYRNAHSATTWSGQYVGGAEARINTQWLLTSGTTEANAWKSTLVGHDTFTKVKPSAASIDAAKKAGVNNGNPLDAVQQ

[17] = probe aInhba binding on compound microarray – biochemical, small-molecule microarray, 635/667 nm fluorescence, primary screen (AID 1148); details: higher = more signal;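 also: score merges 667nm spot fluorescence with signal-to-noise for antibody binding to printed compounds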
[18] = biological target: Torsin-1A (Homo sapiens) (UniProt O14656); test: TOR1A wild-type binding on microarray – cell lysate, small-molecule microarray, lysate, 635/667 nm, primary screen (AID 1149); details: COS7 hTOR1A-WT lysate, 635 nm fluorescence, higher = more signal
Chain of Torsin-1A (Homo sapiens) (O14656 whole entry, looked up): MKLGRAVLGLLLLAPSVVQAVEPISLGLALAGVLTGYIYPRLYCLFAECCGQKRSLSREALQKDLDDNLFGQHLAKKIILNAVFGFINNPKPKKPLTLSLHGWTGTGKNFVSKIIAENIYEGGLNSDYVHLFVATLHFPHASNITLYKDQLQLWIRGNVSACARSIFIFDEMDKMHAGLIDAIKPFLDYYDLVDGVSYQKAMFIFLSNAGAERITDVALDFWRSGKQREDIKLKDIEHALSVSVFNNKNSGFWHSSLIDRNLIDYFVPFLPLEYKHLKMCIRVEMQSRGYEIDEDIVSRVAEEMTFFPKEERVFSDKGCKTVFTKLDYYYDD

[19] = biological target: Torsin-1A (Homo sapiens) (UniProt O14656); test: torsin A mutant lysate binding on microarrays – cell lysate, small-molecule microarray, COS7 lysate, 635/667 nm fluorescence, primary screen (AID 1150); details: COS7 hTOR1A mutant lysate, 635 nm fluorescence, higher = more signal;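 also: score pools 667 nm emission and signal to noise measuring lysate protein binding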
[20] = system: Sonic hedgehog protein (Shh); test: Sonic hedgehog microarray binding compounds – biochemical, small-molecule microarray, 635/667 nm fluorescence, primary screen (AID 1151); details: 635 nm fluorescence, higher = more signal;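 also: Shh protein binding to compounds spotted on small-molecule microarray slides; score combines spot fluorescence intensity with signal-to-noise across triplicate slides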

SMILES | composite z-score [1] | composite z-score [2] | composite z-score [3] | composite z-score [4] | composite z-score [5] | composite z-score [6] | z-score [7] | composite z-score [8] | composite z-score [9] | z-score [10] | composite z-score [11] | z-score [12] | z-score [13] | z-score [14] | z-score [15] | composite z-score [16] | composite z-score [17] | composite z-score [18] | composite z-score [19] | composite z-score [20]
COC(=O)[C@@]1(Cc2ccc(F)cc2)[C@H]2c3cc(C(=O)N(C)C)n(CCN4CCOCC4)c3C[C@H]2CN1C(=O)c1ccccc1 | 1.65 | 1.19 | 1.14 | 0.32 | -0.0389 | -0.708 | 0.147 | -0.0199 | 0.331 | 2.64 (inactive) | 0.483 | -1.02 (inactive) | 0.263 (inactive) | -0.372 (inactive) | 0.823 (inactive) | 1.36 | 0.17 | 2.73 | 2.17 | -0.976
N#Cc1ccc(C(O)C2C=CC3C(=O)NC(=O)C3N2Nc2ccccn2)cc1 (stereo not given) | 0.782 | 0.615 | -0.205 | 0.861 | 0.286 | -0.126 | 1.36 | -0.157 | 0.144 | -1.25 (inactive) | -0.0926 | -0.0103 (inactive) | -1.11 (inactive) | 0.243 (inactive) | -0.345 (inactive) | 0.126 | -0.0427 | 0.166 | 0.241 | -0.301
O=C1N(Cc2ccccc2)c2ccccc2[C@H]2OC(c3ccc(OCCCO)cc3)=N[C@@]12Cc1ccccc1 | 2.1 | 1.19 | 0.6 | 0.696 | 1.35 | 1.52 | -1.4 | 0.584 | 0.694 | -2.98 (inactive) | 0.806 | -4.93 (inactive) | -0.0376 (inactive) | 0.708 (inactive) | -1.07 (inactive) | 0.0454 | 0.147 | -0.0599 | 0.242 | 1.64
C=CC[C@@]12N=C(c3ccc(OCCCO)cc3)O[C@@H]1c1ccccc1N(Cc1ccccc1)C2=O | 2.52 | 1.17 | 0.986 | 0.8 | 1.55 | 1.44 | -0.379 | 1.55 | 1.04 | -2.6 (inactive) | 0.711 | -4.31 (inactive) | 0.519 (inactive) | 1.1 (inactive) | -1.66 (inactive) | 0.25 | 0.605 | 1.19 | 0.909 | 2.06
[N-]=[N+]=NCc1ccccc1[C@H]1OC(c2ccc(OCCCO)cc2)=N[C@@]1(Cc1ccccc1)C(=O)N1CCOCC1 | 1.44 | 1.26 | 0.46 | 0.992 | 0.25 | 1.48 | 0.343 | -0.155 | 0.723 | -0.372 (inactive) | 0.896 | -3.73 (inactive) | -0.78 (inactive) | 2.02 (inactive) | -0.227 (inactive) | 1.08 | 0.355 | 1.47 | 1.17 | -0.346
COC(=O)c1c(CC[C@@H](CO)NC(=O)N[C@@H](Cc2ccccc2)Cn2cc(-c3cncn3C)nn2)oc(C(C)=O)c1C(=O)OC | 0.579 | 0.873 | -0.179 | 0.107 | 1.01 | -0.0088 | -0.691 | 0.847 | 0.391 | 0.879 (inactive) | -0.245 | -3.29 (inactive) | -0.662 (inactive) | -0.491 (inactive) | -0.566 (inactive) | -0.0808 | 0.0872 | 0.443 | 1.26 | 1.75
C=CCC(OC(C)=O)[C@@H]1[C@@H](N(Cc2cccc3ccccc23)C(=O)c2ccc(-c3ccccc3)cc2)c2cc(OCCCO)ccc2N1C(=O)c1ccc2ccccc2n1 (stereo not given in full) | 0.112 | 0.263 | 0.0785 | 0.677 | 0.537 | -0.0329 | -0.0419 | 0.752 | 0.922 | 0.222 (inactive) | -0.133 | -0.205 (inactive) | 0.409 (inactive) | 0.106 (inactive) | 0.481 (inactive) | 0.582 | 0.195 | 0.178 | 0.309 | 0.664
CCC[C@@H]1[C@@H](Sc2ccccc2)[C@@H](C(=O)O)[C@H](c2ccc(C)cc2)N1S(=O)(=O)c1ccc(C)cc1 | 0.832 | 1.25 | 0.725 | 1.05 | 0.769 | 0.0754 | -0.61 | 0.717 | 0.774 | 1.46 (inactive) | 0.664 | -1.72 (inactive) | -1.96 (inactive) | -0.471 (inactive) | -0.722 (inactive) | 1.67 | 0.0921 | 0.26 | 0.165 | 0.641
C=CCC(OC(C)=O)[C@@H]1[C@@H](N(Cc2cccc3ccccc23)C(=O)c2cccc3ccccc23)c2cc(OCCCO)ccc2N1C(=O)Cc1ccc2ccccc2c1 (stereo not given in full) | 0.866 | -0.0855 | 0.119 | -0.438 | 0.832 | 0.448 | 0.169 | 0.093 | 0.457 | 1.06 (inactive) | -0.0137 | -1.61 (inactive) | 0.576 (inactive) | -0.36 (inactive) | 0.272 (inactive) | -0.166 | 0.0497 | -1.07 | -0.736 | 0.882
COc1cc(OC)c(C(O)C2C=CC3C(=O)N(c4ccccc4)C(=O)C3N2Nc2ccccc2F)cc1Br (stereo not given) | 1.31 | 1.25 | 0.823 | 1.01 | 1.34 | 0.0348 | -0.78 | 0.666 | 0.898 | -0.443 (inactive) | 0.193 | -0.259 (inactive) | -1.14 (inactive) | 0.636 (inactive) | 0.758 (inactive) | 1.24 | 0.206 | 2.01 | 0.879 | -0.2
